# Measurements from PubChem BioAssay (NCATS).
# Results filed as inconclusive are left out. Where a call stands in place of a potency, no number is given. Calls of active or inactive are those of the source. Calls come from the whole dose curve; as a rule, active = well fitted inhibition curve with a large enough effect; inconclusive = small, poorly fitted or top-dose-only effect; inactive = flat fitted curve, though single readings scatter.
# Experiments:
# [1] = biological target: Luciferin 4-monooxygenase (Photinus pyralis) (UniProt P08659); test: Biochemical firefly luciferase enzyme assay for NPC (AID 624030);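 note: purified P. pyralis luciferase at 10 nM with luciferin and ATP substrate; nearly all actives have a fitted effect of over 70% in size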
# Outline: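 Purified P. pyralis luciferase at 10 nM in 50 mM Tris Acetate (final), luminescence read within 5 minutes of enzyme addition to compounds. Activity normalised to PTC124 versus DMSO; concentration-response curves classed by r2, magnitude and activity.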
# [2] = test system: AA1029; test: qHTS profiling for inhibitors of Plasmodium falciparum proliferation (AID 504749); note: nearly all actives have a fitted effect of over 60% in size; note: potency is the fitted concentration of half-maximal effect; conditions: P. falciparum in erythrocytes, SYBR Green DNA, 72 h; series mostly up to 28.7 µM
# Outline: (§1)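 Readout was DNA-dye fluorescence from lysed cultures, ex 485/em 535 nm. Parasitized red cells had grown 72 h with compound; data scaled between 0.29 uM artemisinin and DMSO wells and corrected using vehicle-only plates.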
# [3] = test system: AS120; test: as above; conditions: P. falciparum in erythrocytes, SYBR Green DNA, 72 h; series mostly up to 28.7 µM
# Outline: as §1
# [4] = test system: CP194; test: as above; conditions: P. falciparum in erythrocytes, SYBR Green DNA, 72 h; series mostly up to 28.7 µM
# Outline: as §1
# [5] = test system: CP203; test: as above; conditions: P. falciparum in erythrocytes, SYBR Green DNA, 72 h; series mostly up to 28.7 µM
# Outline: as §1
# [6] = test system: CP211; test: as above; conditions: P. falciparum in erythrocytes, SYBR Green DNA, 72 h; series mostly up to 28.7 µM
# Outline: as §1
# [7] = test system: CP237; test: as above; conditions: P. falciparum in erythrocytes, SYBR Green DNA, 72 h; series mostly up to 28.7 µM
# Outline: as §1
# [8] = test system: CP268; test: as above; conditions: P. falciparum in erythrocytes, SYBR Green DNA, 72 h; series mostly up to 28.7 µM
# Outline: as §1
# [9] = test system: CP269; test: as above; conditions: P. falciparum in erythrocytes, SYBR Green DNA, 72 h; series mostly up to 28.7 µM
# Outline: as §1
# [10] = test system: CP305; test: as above; conditions: P. falciparum in erythrocytes, SYBR Green DNA, 72 h; series mostly up to 28.7 µM
# Outline: as §1
# [11] = test system: CP329; test: as above; conditions: P. falciparum in erythrocytes, SYBR Green DNA, 72 h; series mostly up to 28.7 µM
# Outline: as §1
# [12] = test system: FAB9; test: as above; conditions: P. falciparum in erythrocytes, SYBR Green DNA, 72 h; series mostly up to 28.7 µM
# Outline: as §1
# [13] = test system: JCK; test: as above; conditions: P. falciparum in erythrocytes, SYBR Green DNA, 72 h; series mostly up to 28.7 µM
# Outline: as §1
# [14] = test system: N140; test: as above; conditions: P. falciparum in erythrocytes, SYBR Green DNA, 72 h; series mostly up to 28.7 µM
# Outline: as §1
# [15] = test system: PAD; test: as above; conditions: P. falciparum in erythrocytes, SYBR Green DNA, 72 h; series mostly up to 28.7 µM
# Outline: as §1
# [16] = test system: PC15; test: as above; conditions: P. falciparum in erythrocytes, SYBR Green DNA, 72 h; series mostly up to 28.7 µM
# Outline: as §1
# [17] = test system: SC27B; test: as above; conditions: P. falciparum in erythrocytes, SYBR Green DNA, 72 h; series mostly up to 28.7 µM
# Outline: as §1
# [18] = test system: TAB109; test: as above; conditions: P. falciparum in erythrocytes, SYBR Green DNA, 72 h; series mostly up to 28.7 µM
# Outline: as §1
# [19] = test system: TAB113; test: as above; conditions: P. falciparum in erythrocytes, SYBR Green DNA, 72 h; series mostly up to 28.7 µM
# Outline: as §1
# [20] = test system: TAB165; test: as above; conditions: P. falciparum in erythrocytes, SYBR Green DNA, 72 h; series mostly up to 28.7 µM
# Outline: as §1
# Luciferin 4-monooxygenase (Photinus pyralis), sequence (P08659 whole entry, looked up): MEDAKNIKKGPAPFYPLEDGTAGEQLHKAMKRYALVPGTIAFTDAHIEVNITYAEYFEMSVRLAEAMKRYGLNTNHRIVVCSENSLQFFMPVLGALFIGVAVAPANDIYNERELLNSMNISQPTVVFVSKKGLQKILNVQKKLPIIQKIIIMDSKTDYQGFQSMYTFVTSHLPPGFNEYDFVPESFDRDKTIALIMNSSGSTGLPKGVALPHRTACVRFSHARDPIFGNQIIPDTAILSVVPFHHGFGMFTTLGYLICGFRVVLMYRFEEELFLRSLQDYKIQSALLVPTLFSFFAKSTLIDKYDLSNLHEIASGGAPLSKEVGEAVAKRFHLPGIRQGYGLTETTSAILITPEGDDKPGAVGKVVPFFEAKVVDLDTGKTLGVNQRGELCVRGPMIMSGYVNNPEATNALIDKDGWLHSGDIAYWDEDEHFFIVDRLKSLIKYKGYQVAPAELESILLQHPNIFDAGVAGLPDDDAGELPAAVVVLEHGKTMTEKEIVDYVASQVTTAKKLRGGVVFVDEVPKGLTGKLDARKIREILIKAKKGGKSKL
SMILES,Potency [1],Potency [2],Potency [3],Potency [4],Potency [5],Potency [6],Potency [7],Potency [8],Potency [9],Potency [10],Potency [11],Potency [12],Potency [13],Potency [14],Potency [15],Potency [16],Potency [17],Potency [18],Potency [19],Potency [20]
CC1OC(OC2CCC3(C)C(CCC4C3CC(O)C3(C)C(C5=CC(=O)OC5)CCC43O)C2)CC(O)C1OC1CC(O)C(OC2CC(O)C(OC3OC(CO)C(O)C(O)C3O)C(C)O2)C(C)O1 (centres undefined),inactive,inactive,inactive,inactive,inactive,inactive,inactive,inactive,inactive,inactive,inactive,inactive,inactive,inactive,inactive,inactive,inactive,inactive,inactive,inactive
COC(c1ccccc1)(c1ccccc1)C(Oc1nc(C)cc(C)n1)C(=O)O (centres undefined),inactive,inactive,inactive,inactive,inactive,inactive,inactive,inactive,inactive,inactive,inactive,inactive,inactive,inactive,inactive,inactive,inactive,inactive,inactive,inactive
OCC1O[C@@H](O[C@@H]2C(CO)OC(O)C(O)C2O)C(O)C(O)C1O (some centres undefined),inactive,inactive,inactive,inactive,inactive,inactive,inactive,inactive,inactive,inactive,inactive,inactive,inactive,inactive,inactive,inactive,inactive,inactive,inactive,inactive
CC1(C)OC[C@@H]2O[C@@]3(C(=O)O)OC(C)(C)O[C@@H]3[C@@H]2O1,inactive,inactive,inactive,inactive,inactive,inactive,inactive,inactive,inactive,inactive,inactive,inactive,inactive,inactive,inactive,inactive,inactive,inactive,inactive,inactive
O=C1C(I)=CC(=C(c2cc(I)c(O)c(I)c2)c2ccccc2C(=O)O)C=C1I,–,inactive,inactive,inactive,inactive,inactive,inactive,inactive,inactive,inactive,inactive,inactive,inactive,inactive,inactive,inactive,inactive,inactive,inactive,inactive
O=[N+]([O-])O[C@H]1CO[C@H]2[C@@H]1OC[C@H]2O,inactive,inactive,inactive,inactive,inactive,inactive,inactive,inactive,inactive,inactive,inactive,inactive,inactive,inactive,inactive,inactive,inactive,inactive,inactive,inactive
CCCCC(=O)OCC(=O)[C@]1(O)Cc2c(O)c3c(c(O)c2[C@H](OC2CC(NC(=O)C(F)(F)F)C(O)C(C)O2)C1)C(=O)c1c(OC)cccc1C3=O (some centres undefined),inactive,2000 nM (active),2000 nM (active),3010 nM (active),1690 nM (active),1690 nM (active),1580 nM (active),5360 nM (active),1690 nM (active),4780 nM (active),3790 nM (active),11200 nM (active),–,2000 nM (active),2240 nM (active),3550 nM (active),2510 nM (active),2000 nM (active),2510 nM (active),2240 nM (active)
C/C1=C2/[N-]C(C(CC(N)=O)[C@@]2(C)CCC(=O)NCC(C)OP(=O)([O-])O[C@H]2[C@@H](O)[C@@H](n3cnc4cc(C)c(C)cc43)O[C@@H]2CO)[C@]2(C)N=C(/C(C)=C3N=C(/C=C4N=C1C(CCC(N)=O)C\4(C)C)[C@@H](CCC(N)=O)[C@]\3(C)CC(N)=O)[C@@H](CCC(N)=O)[C@]2(C)CC(N)=O.CC(=O)O.[Co] (some centres undefined),–,inactive,inactive,inactive,inactive,inactive,inactive,inactive,inactive,inactive,inactive,inactive,inactive,inactive,inactive,inactive,inactive,inactive,inactive,inactive
C=NC(C(=O)NC1C(=O)N2C1SC(C)(C)C2C(=O)O)c1ccccc1 (centres undefined),inactive,inactive,inactive,inactive,inactive,inactive,inactive,inactive,inactive,inactive,inactive,inactive,inactive,inactive,inactive,inactive,inactive,inactive,inactive,inactive
O=C1NC(=O)C2C3C=CC(C3)C12 (centres undefined),inactive,inactive,inactive,inactive,inactive,inactive,inactive,inactive,inactive,inactive,inactive,inactive,inactive,inactive,inactive,inactive,inactive,inactive,inactive,inactive
NC(=O)NC(CCC(=O)O)C(=O)O (centres undefined),inactive,inactive,inactive,inactive,inactive,inactive,inactive,inactive,inactive,inactive,inactive,inactive,inactive,inactive,inactive,inactive,inactive,inactive,inactive,inactive
CC(=O)NC1[C@H]([C@H](O)[C@H](O)CO)OC(C(=O)O)=C[C@H]1N=C(N)N (some centres undefined),inactive,inactive,inactive,inactive,inactive,inactive,inactive,inactive,inactive,inactive,inactive,inactive,inactive,inactive,inactive,inactive,inactive,inactive,inactive,inactive
OCCN1CC(O)C(O)C(O)C1CO (centres undefined),inactive,inactive,inactive,inactive,inactive,inactive,inactive,inactive,inactive,inactive,inactive,inactive,inactive,inactive,inactive,inactive,inactive,inactive,inactive,inactive
O=C(OC[C@@H]1O[C@@](O)(COC(=O)c2cccnc2)[C@H](OC(=O)c2cccnc2)[C@H]1OC(=O)c1cccnc1)c1cccnc1,inactive,inactive,inactive,inactive,inactive,inactive,inactive,inactive,inactive,inactive,inactive,inactive,inactive,inactive,inactive,inactive,inactive,–,inactive,inactive
CC(C)C[C@@H](NC(=O)[C@@H](Cc1ccccc1)NC(=O)c1cnccn1)B(O)O,inactive,112 nM (active),100 nM (active),426 nM (active),338 nM (active),757 nM (active),89.1 nM (active),135 nM (active),151 nM (active),757 nM (active),120 nM (active),141 nM (active),141 nM (active),100 nM (active),141 nM (active),316 nM (active),141 nM (active),70.8 nM (active),100 nM (active),70.8 nM (active)
CC1(C)SC2C(NC(=O)C(C(=O)O)c3ccccc3)C(=O)N2C1C(=O)O (centres undefined),inactive,inactive,inactive,inactive,inactive,inactive,inactive,inactive,inactive,inactive,inactive,inactive,inactive,inactive,inactive,inactive,inactive,inactive,inactive,inactive
OCCOC[C@H]1O[C@H](OCCO)[C@H](OCCO)[C@@H](OCCO)[C@@H]1OCCO (tested in a mixture with another compound),inactive,inactive,inactive,inactive,inactive,inactive,inactive,inactive,inactive,inactive,inactive,inactive,inactive,inactive,inactive,inactive,inactive,inactive,–,inactive
CCCCN1CC(O)C(O)C(O)C1CO (centres undefined),inactive,inactive,inactive,inactive,inactive,inactive,inactive,inactive,inactive,inactive,inactive,inactive,inactive,inactive,inactive,inactive,inactive,inactive,inactive,inactive
C[C@H]1[C@@H](OC(=O)CCC(=O)O)OC2OC3(C)CC[C@H]4[C@H](C)CC[C@@H]1[C@@]24OO3 (some centres undefined),inactive,6.3 nM (active),5 nM (active),6 nM (active),5.4 nM (active),4.8 nM (active),6.3 nM (active),5.4 nM (active),4.8 nM (active),6 nM (active),7.6 nM (active),4.5 nM (active),–,3.2 nM (active),5.6 nM (active),4.5 nM (active),5 nM (active),2.5 nM (active),2 nM (active),1.8 nM (active)
C[n+]1c2cc(N)ccc2cc2ccc(N)cc21,inactive,708 nM (active),1000 nM (active),1200 nM (active),1070 nM (active),953 nM (active),282 nM (active),757 nM (active),953 nM (active),757 nM (active),1070 nM (active),199 nM (active),794 nM (active),631 nM (active),1000 nM (active),178 nM (active),1580 nM (active),447 nM (active),891 nM (active),398 nM (active)
CCN1CCN(C(=O)NC(C(=O)NC2C(=O)N3C(C(=O)O)=C(CSc4nnnn4C)CSC23)c2ccc(O)cc2)C(=O)C1=O (centres undefined),inactive,inactive,inactive,inactive,inactive,inactive,inactive,inactive,inactive,inactive,inactive,inactive,inactive,inactive,inactive,inactive,inactive,inactive,inactive,inactive
